Test results from PubChem BioAssay (NCATS).
Values without a mark were called inactive. Inconclusive results are not listed. A call without a number means that no potency is given here. Active and inactive are the calls of the source. Unless noted, calls follow the shape of the dose curve; as a rule, active = well fitted curve in the direction sought with a large enough effect; inconclusive = small, poorly fitted or top-dose-only effect, or another doubt; inactive = no such curve, though single readings can be large; an effect the other way counts as inactive or inconclusive.

Assays:
[1] = Stat Signaling Pathway (AID 446; active = well fitted curve in either direction with a large enough effect, not every such curve was filed as active;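 also: ME-180 cervical cancer cells given 40 pM IL-6 alongside compound; SIE-controlled beta-lactamase reporter measured as 460/530 nm FRET emission ratio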); conditions: ME-180 (cervical carcinoma) SIE beta-lactamase reporter, IL-6 stimulated, 5 h; at 17.2 µM (top of the series)
How it was run: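 IL-6/STAT signaling read in ME-180 cells via an SIE beta-lactamase reporter. Stimulus was 40 pM IL-6 (its AC50) for 5 hrs, so both activation and inhibition register.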

[2] = system: Zika virus NS2B-NS3 protease; assay: Primary screen GU AMC qHTS for Zika virus inhibitors (AID 1347154); conditions: Zika NS2B-NS3 unlinked protease, AMC fluorogenic substrate; series mostly up to 54.1 µM; also: nearly all actives have a fitted effect of over 70% in size
How it was run: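 Fluorogenic AMC-substrate cleavage by noncovalent NS2B-NS3 protease complex (25 nM, pH 8.0 Tris buffer with Tween 20) followed for 15 minutes at room temperature (~20% conversion). Percent inhibition from ex340/em450 signal change, fitted by 4-parameter Hill equation.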

[3] = Primary qHTS for small molecule stabilizers of the endoplasmic reticulum resident proteome: Secreted ER Calcium Modulated Protein (SERCaMP) assay (AID 1508630); conditions: SH-SY5Y GLuc-SERCaMP (Gaussia luciferase released on ER calcium loss) secretion, thapsigargin, luminescence; series mostly up to 38.4 µM
How it was run: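 GLuc-SERCaMP-expressing SH-SY5Y cells, pretreated 16 h with compound, are challenged with thapsigargin to empty ER calcium stores; after 4 h, coelenterazine is added directly to the medium and luminescence is imaged.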

[4] = biological target: Cytochrome P450 1A2 (Homo sapiens) (UniProt P05177); assay: p450-cyp1a2 (AID 410; calls by dose curve; also: potency is read from the fitted curve at half-maximal effect); conditions: recombinant CYP1A2, luciferin-ME demethylation, luminescence; series mostly up to 57 µM
How it was run: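 Luminescent readout of luciferin formed from Luciferin-ME by human CYP1A2; data normalized against complete inhibition by 57 uM furafylline. Enzyme 20nM, substrate 100uM at Km, 100mM KPO4 buffer, 60 min reaction at room temperature.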

[5] = biological target: Glucocorticoid receptor (Homo sapiens) (UniProt P04150); assay: GR-GFP Redistribution (AID 450;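 active = compounds whose dose series gives a full or clear partial fitted curve of increased nuclear translocation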; also: potency is read from the fitted curve at half-maximal effect); conditions: U2OS GR-GFP nuclear translocation, laser cytometry, 2 h
[6] = biological target: Glucocorticoid receptor (Homo sapiens) (UniProt P04150); assay: GR-EFC Redistribution (AID 451; calls by dose curve; also: potency is read from the fitted curve at half-maximal effect); conditions: CHO-K1 GR-EFC translocation, beta-gal luminescence, 2 h
How it was run: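 Translocation of GR-ED fusion to nuclear EA restores b-gal, read by luminescence after 1 h room-temperature detection. Engineered CHO-K1 biosensor cells, 1,000/well, exposed 2 h at 37 C to titrations up to 46 uM final.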

[7] = biological target: Mitogen-activated protein kinase 10 (Mus musculus) (UniProt Q61831); assay: JNK3 AlphaScreen Assay (AID 530; active = well fitted curve in either direction with a large enough effect, not every such curve was filed as active;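 also: kinase came from lysate of stimulated human HepG2 cells; signal reports phosphorylation of biotinylated GST-cJun 1-79 at Ser73 with 10 µM ATP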); conditions: JNK3 lysate, c-Jun phosphorylation; series mostly up to 57.1 µM
How it was run: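 Compound titrations were preincubated 15 minutes at room temperature with substrate, antibody and pre-activated JNK3-containing HepG2 lysate. Reactions were started with 10 uM ATP and stopped with EDTA-containing bead buffer for AlphaScreen detection.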

[8] = biological target: 3',5'-cyclic-AMP phosphodiesterase 4B (Homo sapiens) (UniProt Q07343); assay: qHTS Assay for Inhibitors of PDE-IV (AID 607; active = well fitted activation curve with a large enough effect in the main read-out, with a control signal flat, not every such curve was filed as active); conditions: HEK293 ACTOne CNG channel cells, membrane potential fluorescence; series mostly up to 22.9 µM
How it was run: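 Live HEK293 cells with a modified cyclic nucleotide-gated (CNG) channel report intracellular cAMP via membrane-potential dye fluorescence (ex 535/em 590 nm). Endogenous PDE-IV was targeted. Compounds were tested at up to 22.9 uM final; RO 20-1724 100 uM served as control.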

[9] = biological target: Cytochrome P450 3A4 (Homo sapiens) (UniProt P08684); assay: qHTS Assay for Activators of Cytochrome P450 3A4 (AID 885); conditions: recombinant CYP3A4, Luciferin-PPXE luminescence, 60 min; series mostly up to 57.1 µM; also: nearly all actives have a fitted effect of over 65% in size; also: potency is read from the fitted curve at half-maximal effect
How it was run: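 Quantitative HTS format: compounds preincubated with 20nM human CYP3A4 and Luciferin-PPXE substrate at KM, reaction started by NADPH regeneration, stopped after 60 min, luciferase luminescence read 20 min later.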

[10] = biological target: DNA dC->dU-editing enzyme APOBEC-3G (Homo sapiens) (UniProt Q9HC16); assay: qHTS for inhibitors of Vif-A3G interactions: Validation (AID 588379); conditions: Vif-A3G protein interaction assay; series mostly up to 46.1 µM
How it was run: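 HeLa cells stably expressing Vif and A3G-eYFP, 700 cells/well, incubated overnight at 37 deg C, then exposed to compound overnight at 37 deg C. Inhibition of Vif-mediated degradation read as increased yellow fluorescence (Ex 488/Em 500-530) by laser-scanning cytometry.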

[11] = biological target: Cytochrome P450 3A4 (Homo sapiens) (UniProt P08684); assay: qHTS Assay for Inhibitors and Substrates of Cytochrome P450 3A4 (AID 884); conditions: recombinant CYP3A4, Luciferin-PPXE luminescence; series mostly up to 57.1 µM; also: nearly all actives have a fitted effect of over 50% in size; also: potency is read from the fitted curve at half-maximal effect
How it was run: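 20 nM human CYP3A4 with 25 uM Luciferin-PPXE (at KM) in 200 mM KPO4, preincubated 10 min with compound; NADPH regeneration started a 60 min RT reaction. Luciferin detected by luminescence, normalized to 57 uM ketoconazole as full inhibition.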

[12] = biological target: Cytochrome P450 2C9 (Homo sapiens) (UniProt P11712); assay: qHTS Assay for Inhibitors and Substrates of Cytochrome P450 2C9 (AID 883); conditions: recombinant CYP2C9, luciferin-H luminescence, 60 min; series mostly up to 57.1 µM; also: nearly all actives have a fitted effect of over 60% in size
How it was run: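 Luminescent read-out of deoxyluciferin hydroxylation, normalized to 57uM sulphaphenazole (AC100). Reaction: 10nM enzyme, 100uM Luciferin-H (equal to KM), 25mM KPO4, 10 min compound preincubation, then 60 min with NADPH regeneration, both at 37C.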

[13] = biological target: Cytochrome P450 2D6 (Homo sapiens) (UniProt P10635); assay: qHTS Assay for Inhibitors and Substrates of Cytochrome P450 2D6 (AID 891); conditions: recombinant CYP2D6, luciferin-ME EGE luminescence; series mostly up to 57.1 µM; also: potency is read from the fitted curve at half-maximal effect; nearly all actives have a fitted effect of over 60% in size
How it was run: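 Human CYP2D6 (5 nM) with 30 uM Luciferin-ME EGE (at Km) in 100 mM KPO4, compound preincubated 10 min, then NADPH regeneration system for 60 min at room temperature. Luciferin read by luminescence; normalized to 1.43 uM quinidine.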

[14] = biological target: Ubiquitin carboxyl-terminal hydrolase 1 (Homo sapiens) (UniProt O94782); assay: Inhibitors of USP1/UAF1: Pilot qHTS (AID 504865); conditions: purified USP1/UAF1, Ub-rhodamine cleavage fluorescence; series mostly up to 114 µM;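 also: rhodamine fluorescence freed from ubiquitin-rhodamine substrate followed over time; top concentration of the series differs between compounds; nearly all actives have a fitted effect of over 35% in size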
How it was run: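 Deubiquitinase activity followed as kinetic rhodamine fluorescence release from 150 nM Ub-Rho. 1 nM USP1/UAF1 with compound, after 15 min room-temperature preincubation, in HEPES pH 7.8 buffer containing TCEP, EDTA, BSA and Tween-20.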

Chain of Cytochrome P450 3A4 (Homo sapiens) (P08684 whole entry, looked up): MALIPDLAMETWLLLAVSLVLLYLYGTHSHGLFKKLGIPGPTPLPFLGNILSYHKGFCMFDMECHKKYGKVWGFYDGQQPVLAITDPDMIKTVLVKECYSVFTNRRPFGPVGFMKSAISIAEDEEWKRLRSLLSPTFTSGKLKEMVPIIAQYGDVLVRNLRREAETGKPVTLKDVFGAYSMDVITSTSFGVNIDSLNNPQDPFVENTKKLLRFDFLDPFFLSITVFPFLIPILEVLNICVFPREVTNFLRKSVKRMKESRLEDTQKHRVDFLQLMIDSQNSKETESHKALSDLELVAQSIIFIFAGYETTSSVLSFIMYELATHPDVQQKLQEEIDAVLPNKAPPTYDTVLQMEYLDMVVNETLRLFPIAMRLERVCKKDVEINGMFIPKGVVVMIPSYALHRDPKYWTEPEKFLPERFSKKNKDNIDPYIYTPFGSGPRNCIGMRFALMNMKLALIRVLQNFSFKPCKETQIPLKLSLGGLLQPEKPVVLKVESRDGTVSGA
Chain of Glucocorticoid receptor (Homo sapiens) (P04150 whole entry, looked up, the tested form may be a part): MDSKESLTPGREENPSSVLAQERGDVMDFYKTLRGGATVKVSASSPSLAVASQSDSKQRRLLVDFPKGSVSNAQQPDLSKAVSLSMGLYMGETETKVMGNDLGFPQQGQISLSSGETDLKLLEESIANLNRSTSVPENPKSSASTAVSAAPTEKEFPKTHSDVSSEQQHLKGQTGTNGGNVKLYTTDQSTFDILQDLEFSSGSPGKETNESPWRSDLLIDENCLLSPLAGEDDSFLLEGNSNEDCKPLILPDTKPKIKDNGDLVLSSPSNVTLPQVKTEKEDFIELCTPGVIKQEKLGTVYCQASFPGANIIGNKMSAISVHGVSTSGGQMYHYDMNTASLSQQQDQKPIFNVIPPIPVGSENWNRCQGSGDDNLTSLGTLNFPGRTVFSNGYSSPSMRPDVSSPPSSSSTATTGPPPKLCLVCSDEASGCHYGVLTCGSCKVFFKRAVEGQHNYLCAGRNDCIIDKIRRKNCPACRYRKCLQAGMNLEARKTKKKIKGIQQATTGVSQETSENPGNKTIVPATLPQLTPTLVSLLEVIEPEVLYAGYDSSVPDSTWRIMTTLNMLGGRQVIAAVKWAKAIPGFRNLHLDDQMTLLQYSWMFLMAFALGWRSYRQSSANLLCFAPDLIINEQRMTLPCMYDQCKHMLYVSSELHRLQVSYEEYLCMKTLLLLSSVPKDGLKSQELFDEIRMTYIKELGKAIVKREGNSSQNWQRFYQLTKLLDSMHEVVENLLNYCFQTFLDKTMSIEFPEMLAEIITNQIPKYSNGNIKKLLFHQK
Chain of 3',5'-cyclic-AMP phosphodiesterase 4B (Homo sapiens) (Q07343 whole entry, looked up): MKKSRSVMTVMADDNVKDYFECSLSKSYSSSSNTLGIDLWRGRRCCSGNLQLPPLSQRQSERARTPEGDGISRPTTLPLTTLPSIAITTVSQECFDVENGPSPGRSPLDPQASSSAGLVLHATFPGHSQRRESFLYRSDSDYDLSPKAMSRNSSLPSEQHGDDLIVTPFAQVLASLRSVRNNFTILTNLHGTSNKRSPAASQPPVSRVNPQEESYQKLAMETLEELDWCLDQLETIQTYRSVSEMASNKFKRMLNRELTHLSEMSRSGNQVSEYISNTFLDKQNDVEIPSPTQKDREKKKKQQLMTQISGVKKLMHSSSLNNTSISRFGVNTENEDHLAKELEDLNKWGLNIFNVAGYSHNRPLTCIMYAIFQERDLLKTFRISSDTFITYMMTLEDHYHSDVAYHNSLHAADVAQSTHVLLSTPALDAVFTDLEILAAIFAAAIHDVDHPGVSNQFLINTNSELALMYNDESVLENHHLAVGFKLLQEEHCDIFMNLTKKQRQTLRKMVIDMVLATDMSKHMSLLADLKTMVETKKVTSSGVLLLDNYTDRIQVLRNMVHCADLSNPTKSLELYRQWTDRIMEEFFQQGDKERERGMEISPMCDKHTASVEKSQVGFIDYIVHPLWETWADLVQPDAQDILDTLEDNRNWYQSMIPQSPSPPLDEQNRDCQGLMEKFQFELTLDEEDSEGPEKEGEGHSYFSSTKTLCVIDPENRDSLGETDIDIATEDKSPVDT
Chain of Cytochrome P450 1A2 (Homo sapiens) (P05177 whole entry, looked up): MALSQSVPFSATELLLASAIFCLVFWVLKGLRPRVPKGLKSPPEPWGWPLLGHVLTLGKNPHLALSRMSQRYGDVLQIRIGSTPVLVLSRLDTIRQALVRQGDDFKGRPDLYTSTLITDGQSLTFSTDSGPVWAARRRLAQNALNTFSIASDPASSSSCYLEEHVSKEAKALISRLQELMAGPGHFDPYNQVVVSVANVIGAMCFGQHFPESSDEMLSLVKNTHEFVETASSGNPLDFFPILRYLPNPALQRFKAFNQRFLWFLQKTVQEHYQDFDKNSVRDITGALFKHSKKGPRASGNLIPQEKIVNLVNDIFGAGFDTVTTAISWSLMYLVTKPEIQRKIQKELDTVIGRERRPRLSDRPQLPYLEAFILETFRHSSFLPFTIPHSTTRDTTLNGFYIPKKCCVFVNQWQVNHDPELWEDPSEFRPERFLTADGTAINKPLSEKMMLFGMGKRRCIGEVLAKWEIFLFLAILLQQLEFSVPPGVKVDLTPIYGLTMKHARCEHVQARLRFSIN
Chain of Ubiquitin carboxyl-terminal hydrolase 1 (Homo sapiens) (O94782 whole entry, looked up): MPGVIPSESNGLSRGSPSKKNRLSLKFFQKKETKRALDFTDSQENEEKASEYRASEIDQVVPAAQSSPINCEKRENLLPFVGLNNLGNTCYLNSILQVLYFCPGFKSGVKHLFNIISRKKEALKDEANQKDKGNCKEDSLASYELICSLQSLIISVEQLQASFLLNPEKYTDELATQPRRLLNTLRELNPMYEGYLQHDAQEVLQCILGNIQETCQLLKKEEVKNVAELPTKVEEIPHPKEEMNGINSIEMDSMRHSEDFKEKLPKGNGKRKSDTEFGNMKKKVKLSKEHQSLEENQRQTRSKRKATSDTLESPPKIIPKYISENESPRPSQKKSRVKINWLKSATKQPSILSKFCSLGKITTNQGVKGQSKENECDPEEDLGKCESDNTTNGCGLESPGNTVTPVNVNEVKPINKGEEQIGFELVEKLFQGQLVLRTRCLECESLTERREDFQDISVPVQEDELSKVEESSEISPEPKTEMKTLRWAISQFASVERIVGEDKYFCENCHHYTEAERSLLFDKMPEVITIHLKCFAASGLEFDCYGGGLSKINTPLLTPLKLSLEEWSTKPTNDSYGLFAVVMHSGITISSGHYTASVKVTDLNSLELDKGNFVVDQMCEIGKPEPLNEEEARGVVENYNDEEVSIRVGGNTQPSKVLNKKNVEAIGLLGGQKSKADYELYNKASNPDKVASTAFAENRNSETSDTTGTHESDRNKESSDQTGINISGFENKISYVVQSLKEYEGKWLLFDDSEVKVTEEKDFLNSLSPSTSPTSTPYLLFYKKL
Chain of DNA dC->dU-editing enzyme APOBEC-3G (Homo sapiens) (Q9HC16 whole entry, looked up): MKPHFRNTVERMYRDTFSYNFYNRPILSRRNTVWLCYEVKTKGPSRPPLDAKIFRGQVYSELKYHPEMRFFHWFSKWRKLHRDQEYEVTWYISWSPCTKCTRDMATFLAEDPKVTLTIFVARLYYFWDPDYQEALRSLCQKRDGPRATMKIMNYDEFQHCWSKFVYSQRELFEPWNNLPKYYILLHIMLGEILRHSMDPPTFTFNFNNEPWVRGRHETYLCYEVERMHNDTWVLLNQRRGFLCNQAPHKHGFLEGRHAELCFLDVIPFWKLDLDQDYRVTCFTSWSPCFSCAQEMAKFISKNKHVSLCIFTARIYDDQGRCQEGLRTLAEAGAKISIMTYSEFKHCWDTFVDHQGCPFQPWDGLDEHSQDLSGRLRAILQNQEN
Chain of Cytochrome P450 2C9 (Homo sapiens) (P11712 whole entry, looked up): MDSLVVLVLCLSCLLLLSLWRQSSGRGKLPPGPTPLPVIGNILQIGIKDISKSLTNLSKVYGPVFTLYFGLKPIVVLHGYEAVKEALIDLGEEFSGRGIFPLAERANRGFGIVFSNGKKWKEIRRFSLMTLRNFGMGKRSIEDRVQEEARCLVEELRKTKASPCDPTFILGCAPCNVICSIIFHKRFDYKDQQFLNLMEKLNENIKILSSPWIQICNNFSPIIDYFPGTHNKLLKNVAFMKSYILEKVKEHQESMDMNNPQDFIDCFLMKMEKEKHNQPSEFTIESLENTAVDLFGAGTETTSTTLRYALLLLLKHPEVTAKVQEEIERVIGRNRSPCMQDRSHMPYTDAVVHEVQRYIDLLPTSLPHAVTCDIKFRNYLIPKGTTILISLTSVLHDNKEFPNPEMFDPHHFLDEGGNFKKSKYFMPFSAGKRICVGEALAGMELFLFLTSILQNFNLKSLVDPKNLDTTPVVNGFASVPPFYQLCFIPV
Chain of Cytochrome P450 2D6 (Homo sapiens) (P10635 whole entry, looked up): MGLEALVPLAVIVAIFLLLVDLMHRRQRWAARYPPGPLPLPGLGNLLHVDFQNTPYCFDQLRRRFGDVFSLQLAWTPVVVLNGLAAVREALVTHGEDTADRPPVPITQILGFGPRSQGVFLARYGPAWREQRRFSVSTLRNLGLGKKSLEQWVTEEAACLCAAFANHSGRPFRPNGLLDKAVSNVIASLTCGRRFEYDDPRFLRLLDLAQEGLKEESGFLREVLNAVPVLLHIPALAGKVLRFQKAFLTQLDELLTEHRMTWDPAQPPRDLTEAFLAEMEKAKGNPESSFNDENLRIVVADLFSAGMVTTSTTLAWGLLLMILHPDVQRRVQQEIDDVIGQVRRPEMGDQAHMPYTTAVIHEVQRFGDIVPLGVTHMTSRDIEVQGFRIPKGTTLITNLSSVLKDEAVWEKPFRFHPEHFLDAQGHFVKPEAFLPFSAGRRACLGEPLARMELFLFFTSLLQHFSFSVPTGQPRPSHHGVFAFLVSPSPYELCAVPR

Structure (SMILES): CCCCC[C@H](O)/C=C/C1=C(CCCCCCC(=O)O)C(=O)CC1
- activity, negative = inhibition [1]: 0.776%
- activity change, negative = inhibition [2]: 14% [at 6.83 µM]
- activity change, negative = inhibition [3]: -5.34% [at 3.88 µM]

Structure (SMILES): CC1(C)CC(=O)C([C@H]2C3=C(CC(C)(C)CC3=O)Oc3ccccc32)C(=O)C1
- Potency [4]: inactive
- Potency [5]: > 46 µM
- Potency [6]: > 46 µM
- Potency [7]: inactive
- Potency [8]: inactive
- Potency [9]: inactive
- Potency [10]: inactive
- Potency [2]: inactive
- Potency [3]: inactive

Structure (SMILES): CCCCC(=O)NCCc1c(Cc2ccccc2)[nH]c2ccccc12
- Potency [4]: 3.16 µM (active)
- Potency [6]: > 46 µM
- Potency [7]: inactive
- Potency [11]: 0.794 µM (active)
- Potency [9]: inactive
- Potency [10]: inactive
- Potency [2]: inactive
- Potency [3]: inactive

Structure (SMILES): CCCN(C/C=C\I)[C@@H]1CCc2cccc(O)c2C1
- Potency [4]: 2.51 µM (active)
- Potency [5]: > 46 µM
- Potency [6]: > 46 µM
- Potency [7]: inactive
- Potency [11]: inactive
- Potency [9]: 25.1 µM (active)
- Potency [10]: inactive
- Potency [2]: inactive
- Potency [3]: inactive

Structure (SMILES): CCCn1c(=O)[nH]c2nc(-c3ccc(S(=O)(=O)O)cc3)[nH]c2c1=O
- Potency [4]: inactive
- Potency [6]: > 46 µM
- Potency [12]: inactive
- Potency [11]: inactive
- Potency [13]: 7.94 µM (active)
- Potency [14]: inactive
- Potency [10]: inactive
- Potency [2]: inactive
- Potency [3]: inactive

Structure (SMILES): O=C(c1ccc2c(c1)OCO2)N1CCCCC1
- Potency [5]: > 46 µM
- Potency [6]: > 46 µM
- Potency [7]: inactive
- Potency [8]: inactive
- Potency [14]: inactive
- Potency [10]: inactive
- Potency [2]: inactive
- Potency [3]: inactive

Structure (SMILES): CC[C@]1(O)C[C@@H]2CN(CCc3c([nH]c4ccccc34)[C@](C(=O)OC)(c3cc4c(cc3OC)N(C=O)[C@H]3[C@@](O)(C(=O)OC)[C@H](C(=O)OC)[C@@]5(CC)C=CCN6CC[C@]43[C@H]65)C2)C1
- Potency [5]: > 46 µM
- Potency [6]: > 46 µM
- Potency [9]: inactive
- Potency [14]: inactive
- Potency [10]: inactive
- Potency [2]: inactive
- Potency [3]: inactive

Structure (SMILES): CC#CCOC(=O)C1=CCCN(C)C1
- Potency [5]: > 46 µM
- Potency [6]: > 46 µM
- Potency [7]: inactive
- Potency [8]: inactive
- Potency [14]: inactive
- Potency [10]: inactive
- Potency [2]: inactive
- Potency [3]: inactive

Structure (SMILES): COc1ccc(C(OCCN2CCC[C@@H](C(=O)O)C2)(c2ccc(OC)cc2)c2ccc(OC)cc2)cc1
- Potency [5]: > 46 µM
- Potency [6]: > 46 µM
- Potency [9]: inactive
- Potency [10]: inactive
- Potency [2]: inactive
- Potency [3]: inactive

Structure (SMILES): CC(C)C[C@@H](NC(=O)OCC1c2ccccc2-c2ccccc21)C(=O)O
- Potency [5]: > 46 µM
- Potency [6]: > 46 µM
- Potency [10]: inactive
- Potency [2]: inactive
- Potency [3]: inactive

Structure (SMILES): C[C@H](O)CO[C@H]1[C@H]2O[C@H]3[C@H](O)[C@@H](O)[C@@H](O[C@H]4[C@H](O)[C@@H](O)[C@@H](O[C@H]5[C@H](O)[C@@H](O)[C@@H](O[C@H]6[C@H](O)[C@@H](OC[C@H](C)O)[C@@H](O[C@H]7[C@H](O)[C@@H](OC[C@H](C)O)[C@@H](O[C@H]8[C@H](O)[C@@H](O)[C@@H](O[C@@H]([C@@H]1O)[C@@H](CO)O2)O[C@@H]8CO)O[C@@H]7CO)O[C@@H]6CO)O[C@@H]5CO)O[C@@H]4CO)O[C@@H]3CO
- Potency [5]: > 46 µM
- Potency [6]: > 46 µM
- Potency [14]: inactive
- Potency [10]: inactive
- Potency [2]: inactive
- Potency [3]: inactive
